# This is a sample that favours compounds with a hit; in the whole collection about 2.4% have one here.
# UHRF1 MBD2 ctr: human UHRF1 methylated DNA binding inhibitors. AID 687016. Q96T88. hit rate 0.75% among 370,000. inhibition, % at 4.4 µM. UHRF1 binding to methylated oligo, TR-FRET; in the data active = inhibition above about 21%;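 also: UHRF1 SRA domain binding a hemimethylated CpG hairpin DNA probe; 0% = median of test compound wells and 100% = reference inhibitor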
# PLC-gamma1 inh: inhibitors of human phospholipase C gamma1 | P19174 | purified PLC-gamma1, fluorogenic substrate, fluorescence | inhibition, % at 12.2 µM | hit rate 0.84% among 370,000
# MBD2 DNA inh: MBD2-methylated oligo binding inhibition | Q9UBB5 | TR-FRET, MBD2 binding to methylated oligonucleotide | inhibition, % at 4.4 µM | hit rate 0.31% among 370,000 | AID 686964; in the data active = inhibition above about 13%
# LEDGF integ inh: blocks HIV-1 LEDGF/p75-dependent DNA integration | TR-FRET IN-LEDGF/p75 DNA integration, Eu/Cy5 | inhibition, % at 3.7 µM | hit rate 0.64% among 370,000 | AID 743269;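 active = inhibition above the screen-wide mean plus 3 SD, cut at about 13% in these data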;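 also: signal is the Cy5 over europium emission ratio at 671 and 618 nm; 0% = plate median of compound wells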
# PLC-beta3 inh: blocks human PLC-beta3 enzyme activity | Q01970 | Purified PLC-beta3, fluorogenic substrate, fluorescence | inhibition, % at 12.2 µM | hit rate 0.18% among 370,000; in the data active = inhibition above about 11%;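 also: 0% = median of compound wells on plate and 100% = full blocker control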
# PLCg1 ctr: counter-screen for PLC-beta3 inhibitors: inhibitors of human PLC-gamma1; shares compounds with PLC-gamma1 inh; purified PLC-gamma1, fluorogenic substrate, fluorescence; inhibition, % at 12.3 µM; hit rate 3.1% among 3,300; AID 743258
# PLCb3 confirm: human PLC-beta3 inhibition, confirmation; hit rate 1% among 3,300; inhibition, % at 12.3 µM; shares compounds with PLC-gamma1 inh; purified PLC-beta3, fluorogenic substrate fluorescence; in the data active = inhibition above about 11%
# Numbers without * were called inactive; i = inactive; / = not tested or not shown. Rule as the data show it, unless noted: active = inhibition above about 9.5%; inactive = the rest.
SMILES,UHRF1 MBD2 ctr,PLC-gamma1 inh,MBD2 DNA inh,LEDGF integ inh,PLC-beta3 inh,PLCg1 ctr,PLCb3 confirm
CC(NS(=O)(=O)OCC(Cl)(Cl)Cl)c1ccccc1 (centres undefined),-5,-2,-3,-1,3,/,/
COC(=O)C1=C(c2ccc(-c3ccccc3)c(F)c2)C[C@@H]2CC[C@H]1N2C(=O)NCCOc1ccccc1,2,10*,-4,2,2,-1,0
CC1CCC/C=C/C2CC(O)CC2C(O)/C=C/C(=O)O1 (centres undefined),1,15*,5,-2,7,-8,-2
COc1ccc(CCNCc2ccccc2)cc1,1,5,2,4,-3,/,/
COc1ccc(OC)c(NP(=O)(Oc2ccccc2)Oc2ccccc2)c1,1,11*,-6,11,-1,-1,1
Nc1ncnc2c1ncn2[C@@H]1O[C@H](COP(=O)(O)CP(=O)(O)O)[C@@H](O)[C@H]1O,3,73*,-2,6,1,79*,-2
O=P(/C(=N/O)N1CCCCC1)(N1CCOCC1)N1CCOCC1,-1,9.6*,-7,5,4,8,2
C#CCN[C@H](C)Cc1ccccc1,0,0,1,0,1,/,/
CSCCC(c1nnnn1Cc1ccccc1)N1CCC2(CC1)C(=O)NCN2c1ccccc1 (centres undefined),-1,11*,-10,4,1,-1,0
O=C1CC=C2C3CC4N(CCC45c4ccccc4N1C25)CC3=CCO (centres undefined),-3,4,4,0,2,/,/
CC1(C)CN=C(NCc2ccccc2Cl)S1,7,12*,-2,1,-1,0,2
COc1cc(C2c3cc4c(cc3CC3COC(=O)C32)OCO4)cc(OC)c1OC (centres undefined),-1,1,3,-3,2,/,/
COc1ccc(P2(=O)Nc3ccccc3N2)cc1,-1,-19,2,2,-25,/,/
N#CC1c2ccccc2-n2nncc2CN1S(=O)(=O)c1ccccc1 (centres undefined),0,11*,-5,1,4,-7,-5
CCN(CC)CCCN=Cc1c(O)n(CCc2ccc(OC)c(OC)c2)c(=O)[nH]c1=O,0,18*,1,-4,0,-2,0
COc1ccc(CC(=O)N(CCN(C)C)CC2CCCN(Cc3ccccc3F)C2)cc1 (centres undefined),5,13*,2,7,-1,-1,-2
O=P(O)(O)C12CC3CC(CC(C3)C1)C2,5,13*,-2,7,9,-4,-1
COCCNC(=O)N1[C@H]2CC[C@@H]1C(C(=O)OC)=C(c1ccc(-c3ccccc3)c(F)c1)C2,0,-1,4,2,0,/,/
Cc1ccc(C2=NC(C)(C)N3C2C3c2ccc([N+](=O)[O-])cc2)cc1 (centres undefined),3,0,1,0,2,/,/
NP(=O)(OCCCc1ccccc1)Oc1ccccc1 (centres undefined),1,6,-4,3,7,/,/
CN1CCN(CCOC2c3ccccc3CSc3ccc(Cl)cc32)CC1 (centres undefined),3,12*,0,2,2,3,3
COc1ccc(CCNCc2c(OC)ccc3ccccc23)cc1,4,9.6*,-8,5,4,37*,2
CCCC(=O)N1c2ccc(Cl)cc2C(c2ccccc2)=NCC1C(=O)NC(C)(C)C (centres undefined),1,-3,1,5,-1,/,/
CCOP(=O)(OCC)C(O)c1ccc(N(C)C)cc1 (centres undefined),0,2,-5,3,2,/,/
C=C(C=O)CC1CC(O)[C@]2(C)OC3CC4OC5C[C@]6(C)O[C@]7(C)CCC8OC9C[C@]%10(C)OC%11C(C)=CC(=O)OC%11CC%10OC9C[C@@H](C)C8OC7CC6O[C@]5(C)C/C=C\C4OC3CC2O1 (some centres undefined),-3,-3,2,1,2,/,/
SMILES,UHRF1 MBD2 ctr,PLC-gamma1 inh,MBD2 DNA inh,LEDGF integ inh,PLC-beta3 inh,PLCg1 ctr,PLCb3 confirm
C=Cn1ccnc1P(=S)(c1ccn(C)c1)c1nccn1C=C,6,14*,4,6,5,-8,-5
CSCCC(c1nnnn1C1CCCC1)N1CCC(n2c(=O)[nH]c3ccccc32)CC1 (centres undefined),1,10*,-3,4,-1,-2,3
O=C1C(=O)c2ccccc2-c2ccccc21,-10,57*,11,-54,2,43*,6
CCn1ccnc1CN1CCCC(C(=O)c2cccc(C(F)(F)F)c2)C1 (centres undefined),5,11*,-2,5,5,-5,-2
CCNC(=O)[C@H]1O[C@@H](n2cnc3c(N)ncnc32)[C@H](O)[C@@H]1O,1,1,-1,0,1,/,/
CC(c1ccccc1)n1cncc1C(=O)O (centres undefined),5,11*,1,-2,6,-6,-5
NC(=O)OCCCc1ccccc1,4,11*,8,2,0,-7,-2
Clc1ccccc1Nc1ncnc(-n2cccc2)n1,0,0,0,-4,0,/,/
CC(C)COC(=O)N1Cc2ccccc2-n2nncc2C1,-2,4,0,5,3,/,/
O=C1NCN(c2ccccc2)C12CCN(C(c1cccc3ccccc13)c1nnnn1C1CCCCC1)CC2 (centres undefined),-1,12*,3,4,3,-1,-3
CCC(=NCc1ccco1)c1c(O)n(C2CCCCC2)c(=O)[nH]c1=O,-3,1,-9,-1,12*,-2,21*
CCCCNC(=O)c1c(N)n(CCCOC)c2nc3ccccc3nc12,4,i,0,1,i,/,/
CN(C)/C=C1/C(=O)NC(=O)N(CCNc2ncc(C(F)(F)F)cc2Cl)C1=O,-3,-5,2,3,-3,/,/
O=c1[nH]c(=O)n(-c2ccccc2F)c(O)c1C=NCCC1=CCCCC1,1,0,-3,1,-1,/,/
COC(=O)C1=C(c2cccc(OCc3ccccc3)c2)C[C@@H]2CC[C@H]1N2C(=O)NCCOc1ccccc1Cl,1,5,0,-1,3,/,/
Cc1ccc(/C=C2\C(=O)NC(=S)N(c3cccc(F)c3)C2=O)o1,3,-18,6,4,-27,/,/
O=C(O)c1[nH]c(=O)[nH]c(=O)c1F,3,0,0,-2,-7,/,/
COC(=O)C1=C(c2cccc(OCc3ccccc3)c2)C[C@@H]2CC[C@H]1N2C(=O)NCCOc1ccccc1,-1,10*,5,2,3,0,5
CN(C=O)CP(=O)(O)CN(C)C=O,8,13*,4,-2,13*,-1,-1
FC(F)(F)c1ccc(NC2=NCCCS2)cc1,-2,2,-2,1,-5,/,/
